Results reported in PubChem BioAssay (EPA / NIEHS).
Where “and” joins values, the source holds several entries; their conditions need not be identical. Equal entries are not always repeated. Results filed as inconclusive are left out. A structure can be active in one record and inactive in another. Calls of active or inactive are those of the source. Rule for the calls, unless noted: active = hit-call score of the fitted dose curve at least 0.9, where 1 is the maximum; inactive = score below 0.9.

Key:
[1] = target: Retinoic acid receptor RXR-alpha (Homo sapiens) (UniProt P19793); assay: ATG_RXRa_TRANS: Attagene TRANS-FACTORIAL HepG2 Assay for human Retinoid X Receptor alpha (RXRa) (AID 2283012; active = hit-call score of the fitted dose curve at least 0.9, where 1 is the maximum)
Method in brief: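 Chimeric NR-GAL4 trans-activation in HepG2, 24 h treatment; reporter transcripts quantified by fluorescence on capillary electrophoresis, analysed for upward change from DMSO.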

[2] = target: human Retinoid X Receptor beta (RXRb), RXRB (gene 6257) (UniProt P28702); assay: ATG_RXRb_TRANS: Attagene TRANS-FACTORIAL HepG2 Assay for human Retinoid X Receptor beta (RXRb) (AID 2283013; active = hit-call score of the fitted dose curve at least 0.9, where 1 is the maximum)
Method in brief: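 After a 24 h incubation with test chemical, transfected HepG2 cells carrying NR-Gal4 fusions and GAL4-UAS reporter transcription units yield RNA whose reporter cDNA is FAM-labelled, HpaI-cut and sized by capillary electrophoresis; increases over DMSO are scored.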

[3] = target: human Thyroid Receptor alpha (THRa1), THRA (gene 7067) (UniProt P10827); assay: ATG_THRa1_TRANS: Attagene TRANS-FACTORIAL HepG2 Assay for human Thyroid Receptor alpha (THRa1) (AID 2283014; active = hit-call score of the fitted dose curve at least 0.9, where 1 is the maximum)
Method in brief: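 First, HepG2 cells receive multiple GAL4-UAS reporter units and the chimeric receptor. They are then dosed for 24 h, after which RNA is reverse-transcribed, amplified, labelled, HpaI-cut and sized by capillary electrophoresis; gain relative to DMSO is scored.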

[4] = read-out: E-selectin (Homo sapiens) (UniProt P16581); assay: BSK_3C_Eselectin: BioMAP Diversity Plus: 3C Assay for Eselectin Biomarker Activity (AID 2283015); settings: primary human endothelial cells (HUVEC); actives raise or lower the signal;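 for outcome: cell surface E-selectin protein quantified by ELISA 24 h after dosing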
Method in brief: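 Human vascular endothelium from umbilical vein is exposed to test chemicals for 24 h. E-selectin levels are read by ELISA and compared with DMSO controls.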

[5] = read-out: Interleukin-1 alpha (IL1a), IL1A (gene 3552); assay: BSK_BE3C_IL1a: BioMAP Diversity Plus: BE3C Assay for Interleukin-1 alpha (IL1a) Biomarker Activity (AID 2283016); settings: primary human bronchial epithelial cells; actives raise or lower the signal
Method in brief: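 Measured in human lung primary bronchial epithelial cells: IL-1a by ELISA at 24 h after dosing, with bidirectional fitting against DMSO.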

[6] = read-out: Monocyte Chemoattractant Protein-1 (MCP1), CCL2 (gene 6347); assay: BSK_3C_MCP1: BioMAP Diversity Plus: 3C Assay for Monocyte Chemoattractant Protein-1 (MCP1) Biomarker Activity (AID 2283017); settings: primary human endothelial cells (HUVEC); actives raise or lower the signal
Method in brief: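 Endothelial cells from human umbilical vein are dosed with chemical, cultured 24 h, then assayed for MCP-1 by ELISA; both increases and decreases are modelled against DMSO controls.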

[7] = read-out: Monocyte Chemoattractant Protein-1 (MCP1), CCL2 (gene 6347); assay: BSK_4H_MCP1: BioMAP Diversity Plus: 4H Assay for Monocyte Chemoattractant Protein-1 (MCP1) Biomarker Activity (AID 2283018); settings: primary human endothelial cells (HUVEC); actives raise or lower the signal
Method in brief: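 Primary human umbilical vein endothelium is exposed to chemical for 24 h before MCP-1 is assayed by ELISA. Concentration-response fitted bidirectionally relative to DMSO.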

[8] = read-out: Human Leukocyte Antigen - DR isotype (HLADR), HLA-DRA (gene 3122); assay: BSK_3C_HLADR: BioMAP Diversity Plus: 3C Assay for Human Leukocyte Antigen - DR isotype (HLADR) Biomarker Activity (AID 2283019); settings: primary human endothelial cells (HUVEC); actives raise or lower the signal;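 for outcome: ELISA of cell-surface HLA-DR on HUVEC 24 h after dosing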
Method in brief: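 Endothelial cells from human umbilical vein are treated with test chemical; after 24 h, HLA-DR levels are measured by ELISA. Data are fitted in both directions using DMSO as the baseline.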

[9] = read-out: Interleukin-8 (IL8), CXCL8 (gene 3576); assay: BSK_3C_IL8: BioMAP Diversity Plus: 3C Assay for Interleukin-8 (IL8) Biomarker Activity (AID 2283020); settings: primary human endothelial cells (HUVEC); actives raise or lower the signal
Method in brief: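 Using DMSO-treated wells as the baseline, bidirectional curve fitting was applied to ELISA-measured IL-8 from human umbilical vein endothelial cultures sampled 24 h after compound addition.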

[10] = read-out: Monokine induced gamma interferon (MIG), CXCL9 (gene 4283); assay: BSK_3C_MIG: BioMAP Diversity Plus: 3C Assay for Monokine induced gamma interferon (MIG) Biomarker Activity (AID 2283021); settings: primary human endothelial cells (HUVEC); actives raise or lower the signal;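 for AC50: MIG protein level measured by immunoassay in the treated endothelial cultures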
Method in brief: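 ELISA-measured MIG in dosed HUVEC 3C cultures at 24 h, analysed by bidirectional fitting with DMSO defining baseline activity.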

[11] = BSK_3C_SRB: Viability Assessment in the BioMAP Diversity Plus: 3C Assay (AID 2283023); settings: primary human endothelial cells (HUVEC);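 note: cells read 24 h after compound dosing; fitted both ways against DMSO so a hit may be signal rise or drop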
Method in brief: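 Cells were dosed with chemical, cultured 24 h, fixed with 10% TCA, stained with 0.1% SRB and read at 560 nm. Human umbilical vein endothelium was used; DMSO served as negative control and baseline.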

[12] = read-out: Matrix Metallopeptidase 1 (MMP1), MMP1 (gene 4312); assay: BSK_BE3C_MMP1: BioMAP Diversity Plus: BE3C Assay for Matrix Metallopeptidase 1 (MMP1) Biomarker Activity (AID 2283024); settings: primary human bronchial epithelial cells; actives raise or lower the signal
Method in brief: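 In this multiplexed primary-cell system, human bronchial epithelium received chemicals for 24 h before an ELISA for MMP1. Values reflect bidirectional fits normalised to the DMSO baseline.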

[13] = BSK_3C_Vis: BioMAP Diversity Plus: 3C Assay for Morphology Visualization (AID 2283025); settings: primary human endothelial cells (HUVEC);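 note: fitted both ways so gain or loss versus DMSO counts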
Method in brief: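 Light-microscopy morphology readout, 24 h exposure, human primary umbilical vein endothelium; analysed relative to DMSO with bidirectional fitting.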

[14] = read-out: Pselectin, SELP (gene 6403); assay: BSK_4H_Pselectin: BioMAP Diversity Plus: 4H Assay for Pselectin Biomarker Activity (AID 2283026); settings: primary human endothelial cells (HUVEC); actives raise or lower the signal
Method in brief: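 Bidirectional fits against DMSO gave the endpoint. Cells: primary human umbilical vein endothelium, chemical-treated for 24 h before ELISA detection of P-selectin.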

[15] = BSK_4H_SRB: Viability Assessment in the BioMAP Diversity Plus: 4H Assay (AID 2283027); settings: primary human endothelial cells (HUVEC);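 note: cells exposed to compound for 24 h before staining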;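 for AC50: curves fitted both ways versus DMSO so AC50 may be loss or gain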
Method in brief: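 HUVEC, 24 h post-dose; 10% TCA fix, 0.1% SRB stain, A560 nm. Total protein = overt cytotoxicity, parallel to biomarker read. Bidirectional fit vs DMSO baseline.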

[16] = BSK_BE3C_SRB: Viability Assessment in the BioMAP Diversity Plus: BE3C Assay (AID 2283028); settings: primary human bronchial epithelial cells;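 for AC50: fitted both ways so AC50 may mark signal gain or loss versus DMSO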
Method in brief: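 Overt cytotoxicity was assessed as total protein in confluent human primary bronchial epithelial cultures 24 h after chemical addition, using 0.1% sulforhodamine B staining read at 560 nm.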

[17] = read-out: Thrombomodulin, THBD (gene 7056); assay: BSK_3C_Thrombomodulin: BioMAP Diversity Plus: 3C Assay for Thrombomodulin Biomarker Activity (AID 2283029); settings: primary human endothelial cells (HUVEC); actives raise or lower the signal
Method in brief: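 In a multiplexed primary-cell system, human umbilical vein endothelium received chemical and was assayed 24 h later for thrombomodulin by ELISA. Parallel cultures were SRB-stained (0.1% SRB after 10% TCA fixation, read at 560 nm) to flag cytotoxicity.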

[18] = read-out: Urokinase-type plasminogen activator receptor (uPAR), PLAUR (gene 5329); assay: BSK_4H_uPAR: BioMAP Diversity Plus: 4H Assay for Urokinase-type plasminogen activator receptor (uPAR) Biomarker Activity (AID 2283030); settings: primary human endothelial cells (HUVEC); actives raise or lower the signal
Method in brief: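 Chemicals are dosed onto human vascular endothelial primary cells (umbilical vein). After 24 h, uPAR is read by ELISA. Gain or loss of signal is fitted relative to DMSO.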

[19] = read-out: Vascular endothelial growth factor receptor 2 (Homo sapiens) (UniProt P35968); assay: BSK_4H_VEGFRII: BioMAP Diversity Plus: 4H Assay for Vascular endothelial growth factor receptor 2 (VEGFR2) Biomarker Activity (AID 2283031); settings: primary human endothelial cells (HUVEC); actives raise or lower the signal
Method in brief: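 VEGFRII levels on human vascular endothelial primary cells were determined by ELISA at 24 hours post-dosing, with gain- or loss-of-signal fitted against DMSO controls.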

[20] = target: human Vitamin D Receptor (VDR), VDR (gene 7421) (UniProt P11473); assay: ATG_VDR_TRANS: Attagene TRANS-FACTORIAL HepG2 Assay for human Vitamin D Receptor (VDR) (AID 2283022; active = hit-call score of the fitted dose curve at least 0.9, where 1 is the maximum)
Method in brief: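 Fluorescence of labelled reporter cDNA fragments, resolved by capillary electrophoresis, gives mRNA induction after 24 h treatment of HepG2 cells carrying transfected Gal4-fusion reporter units. Activity is fitted in the positive direction with DMSO as baseline.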

Chain of human Retinoid X Receptor beta (RXRb), RXRB (gene 6257) (P28702 whole entry, looked up, the tested form may be a part): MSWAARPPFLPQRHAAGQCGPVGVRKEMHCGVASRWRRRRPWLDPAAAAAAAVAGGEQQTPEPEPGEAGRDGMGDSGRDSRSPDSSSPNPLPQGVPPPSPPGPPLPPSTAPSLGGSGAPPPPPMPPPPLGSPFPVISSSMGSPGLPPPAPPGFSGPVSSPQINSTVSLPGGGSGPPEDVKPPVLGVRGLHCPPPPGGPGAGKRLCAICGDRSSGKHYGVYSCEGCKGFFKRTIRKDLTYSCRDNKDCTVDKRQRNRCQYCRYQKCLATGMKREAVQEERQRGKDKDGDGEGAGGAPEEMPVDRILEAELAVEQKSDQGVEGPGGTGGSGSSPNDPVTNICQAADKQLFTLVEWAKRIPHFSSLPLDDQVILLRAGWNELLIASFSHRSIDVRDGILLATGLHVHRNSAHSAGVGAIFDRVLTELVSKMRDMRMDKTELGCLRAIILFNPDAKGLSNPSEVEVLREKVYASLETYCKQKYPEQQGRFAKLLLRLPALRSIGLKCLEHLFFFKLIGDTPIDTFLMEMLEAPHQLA
Chain of E-selectin (Homo sapiens) (P16581 whole entry, looked up): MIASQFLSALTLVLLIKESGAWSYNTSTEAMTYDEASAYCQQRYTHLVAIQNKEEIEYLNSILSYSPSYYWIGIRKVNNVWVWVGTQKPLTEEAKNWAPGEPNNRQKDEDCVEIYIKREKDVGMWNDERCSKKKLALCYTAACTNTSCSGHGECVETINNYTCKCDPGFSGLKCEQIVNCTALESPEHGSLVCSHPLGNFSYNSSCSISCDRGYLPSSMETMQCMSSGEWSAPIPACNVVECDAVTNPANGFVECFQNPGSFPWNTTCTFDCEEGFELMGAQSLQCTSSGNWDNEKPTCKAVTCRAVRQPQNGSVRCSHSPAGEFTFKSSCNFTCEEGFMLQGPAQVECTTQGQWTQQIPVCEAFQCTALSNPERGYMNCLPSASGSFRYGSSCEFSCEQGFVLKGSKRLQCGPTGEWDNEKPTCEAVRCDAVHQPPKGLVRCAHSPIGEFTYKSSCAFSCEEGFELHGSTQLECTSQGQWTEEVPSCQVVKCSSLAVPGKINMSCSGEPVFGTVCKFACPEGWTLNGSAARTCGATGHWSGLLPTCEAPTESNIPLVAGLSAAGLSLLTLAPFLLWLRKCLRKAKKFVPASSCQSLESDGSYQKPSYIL
Chain of human Thyroid Receptor alpha (THRa1), THRA (gene 7067) (P10827 whole entry, looked up, the tested form may be a part): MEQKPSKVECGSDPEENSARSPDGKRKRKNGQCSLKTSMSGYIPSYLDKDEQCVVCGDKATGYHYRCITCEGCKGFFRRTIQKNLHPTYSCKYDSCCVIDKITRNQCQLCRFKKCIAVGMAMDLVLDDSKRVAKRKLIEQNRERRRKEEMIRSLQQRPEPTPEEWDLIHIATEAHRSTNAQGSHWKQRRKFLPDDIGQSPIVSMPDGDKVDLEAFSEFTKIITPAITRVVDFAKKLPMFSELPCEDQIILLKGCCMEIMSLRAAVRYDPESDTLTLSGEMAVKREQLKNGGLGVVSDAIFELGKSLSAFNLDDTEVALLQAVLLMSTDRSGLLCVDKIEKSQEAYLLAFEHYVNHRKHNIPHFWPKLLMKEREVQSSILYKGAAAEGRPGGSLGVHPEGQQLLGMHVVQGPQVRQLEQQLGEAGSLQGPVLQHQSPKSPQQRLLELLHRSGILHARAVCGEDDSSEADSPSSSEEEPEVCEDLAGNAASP
Chain of Retinoic acid receptor RXR-alpha (Homo sapiens) (P19793 whole entry, looked up, the tested form may be a part): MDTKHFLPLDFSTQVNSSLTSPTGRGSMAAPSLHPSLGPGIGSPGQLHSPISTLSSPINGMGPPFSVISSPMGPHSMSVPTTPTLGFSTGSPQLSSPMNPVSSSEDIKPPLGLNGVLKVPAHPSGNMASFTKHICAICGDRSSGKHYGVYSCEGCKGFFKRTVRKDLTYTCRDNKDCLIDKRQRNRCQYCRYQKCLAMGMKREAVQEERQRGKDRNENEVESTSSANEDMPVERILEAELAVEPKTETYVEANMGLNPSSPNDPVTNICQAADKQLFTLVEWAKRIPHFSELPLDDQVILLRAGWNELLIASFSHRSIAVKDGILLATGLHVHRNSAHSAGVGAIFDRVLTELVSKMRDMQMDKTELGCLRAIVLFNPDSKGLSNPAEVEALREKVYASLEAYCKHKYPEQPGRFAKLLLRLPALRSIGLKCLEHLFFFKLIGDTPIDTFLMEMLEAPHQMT
Chain of human Vitamin D Receptor (VDR), VDR (gene 7421) (P11473 whole entry, looked up, the tested form may be a part): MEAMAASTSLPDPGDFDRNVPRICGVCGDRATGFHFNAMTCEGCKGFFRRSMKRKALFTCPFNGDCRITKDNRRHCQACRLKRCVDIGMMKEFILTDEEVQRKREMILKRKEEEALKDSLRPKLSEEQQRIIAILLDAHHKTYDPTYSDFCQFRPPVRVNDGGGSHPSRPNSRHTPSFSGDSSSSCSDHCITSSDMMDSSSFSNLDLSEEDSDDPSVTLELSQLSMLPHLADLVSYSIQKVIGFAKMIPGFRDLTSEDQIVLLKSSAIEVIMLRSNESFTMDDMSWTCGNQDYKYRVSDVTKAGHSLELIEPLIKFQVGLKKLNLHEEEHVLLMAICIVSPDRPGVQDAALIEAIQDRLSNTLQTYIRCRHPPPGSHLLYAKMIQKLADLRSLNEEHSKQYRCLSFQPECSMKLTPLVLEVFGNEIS

Cc1cc(Cl)ccc1N
outcome [1]: inactive
outcome [2]: inactive
outcome [3]: inactive
outcome [4]: inactive
outcome [5]: inactive
outcome [6]: inactive
outcome [7]: inactive
outcome [8]: inactive
outcome [9]: inactive
outcome [10]: inactive
outcome [11]: inactive
outcome [12]: inactive
outcome [13]: inactive
outcome [14]: inactive
outcome [15]: inactive
outcome [16]: inactive
outcome [17]: inactive
outcome [18]: inactive
outcome [19]: inactive

Nc1ccc(Br)cc1
outcome [1]: inactive
outcome [2]: inactive
outcome [3]: inactive

CCC[CH2][Sn]([CH2]CCC)([CH2]CCC)[CH2]CCC
AC50 [1]: 0.866 µM (active)
AC50 [2]: 0.0334 µM (active)
outcome [3]: inactive

COc1ccccc1N
outcome [1]: inactive
outcome [2]: inactive
outcome [3]: inactive
outcome [4]: inactive
outcome [5]: inactive
outcome [6]: inactive
outcome [7]: inactive
outcome [8]: inactive
outcome [9]: inactive
outcome [10]: inactive
outcome [11]: inactive
outcome [12]: inactive
outcome [13]: inactive
outcome [14]: inactive
outcome [15]: inactive
outcome [16]: inactive
outcome [17]: inactive
outcome [18]: inactive
outcome [19]: inactive

c1csc(-c2ccc(-c3cccs3)s2)c1
outcome [1]: inactive
outcome [2]: inactive
outcome [3]: inactive
outcome [20]: inactive

Cc1cc(Cl)ccc1OCCCC(=O)O
outcome [1]: inactive
AC50 [2]: 27.7 µM (active)
outcome [3]: inactive

O=C(O)C1(c2ccc3c(c2)OC[C@H](Cc2ccc(-c4ccccc4)cc2)[C@H]3O)CCCC1
outcome [1]: inactive
outcome [2]: inactive
outcome [3]: inactive
AC50 [4]: 24.9 µM (active)
AC50 [5]: 15.3 µM (active)
AC50 [6]: 23.6 µM (active)
AC50 [7]: 20 µM (active)
AC50 [8]: 20 µM (active)
AC50 [9]: 29.9 µM (active)
AC50 [10]: 35.7 µM (active)
AC50 [11]: 28 µM (active)
AC50 [12]: 31.7 µM (active)
outcome [13]: inactive
AC50 [14]: 27.1 µM (active)
AC50 [15]: 20 µM (active)
AC50 [16]: 26.2 µM (active)
outcome [17]: inactive
outcome [18]: inactive
outcome [19]: inactive

CC1(C)[C@H](C(=O)O[C@H](C#N)c2cccc(Oc3ccccc3)c2)[C@@H]1/C=C(\Cl)C(F)(F)F
outcome [1]: inactive
outcome [2]: inactive
outcome [3]: inactive
outcome [4]: inactive
outcome [5]: inactive
outcome [6]: inactive
AC50 [7]: 1.11 µM (active) and 4.07 µM (active)
outcome [8]: inactive
outcome [9]: inactive
outcome [10]: inactive
outcome [20]: inactive
outcome [11]: inactive
AC50 [12]: 0.0142 µM (active)
outcome [12]: inactive
outcome [13]: inactive
outcome [14]: inactive
outcome [15]: inactive
outcome [16]: inactive
outcome [17]: inactive
outcome [18]: inactive
outcome [19]: inactive
